Ba/F3 V617F tox – loss of viability in JAK2V617F-driven Ba/F3 cells; 220,000 compounds, 1.1% hits; Ba/F3 EpoR-JAK2V617F viability, ATP luminescence; inhibition, % at 5.6 µM;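 active = inhibition above the campaign mean plus 3 SD over all tested compounds, cut at about 24% in these data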;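 also: cytokine-independent growth of Ba/F3 cells driven by EpoR plus mutant JAK2; 0% = DMSO-treated cells and 100% = JAK inhibitor I control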
IEC-6 tox – IEC-6 cytotoxicity, counter-screen for KLF5 inhibitors | luminescence viability | inhibition, % at 5 µM | 290,000 compounds, 0.78% hits | AID 1825;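 also: 0% = plate median of test compound wells and 100% = cytotoxic reference compound wells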
BaF3 parental – reduces parental Ba/F3 cell viability, JAK2V617F counter-screen. CellTiter-Glo ATP luminescence. inhibition, % at 5.6 µM. 220,000 compounds, 1.1% hits. AID 1486;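 active = inhibition above a per-campaign cutoff, the mean inhibition of all tested compounds plus 3 SD, cut at about 27% in these data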;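 also: 0% = DMSO wells and 100% = JAK Inhibitor I control wells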
APP transl inh – APP translation inhibition; 190,000 compounds, 0.82% hits; AID 1285; inhibition, % at 2 µM; SH-SY5Y APP 5'UTR-luciferase reporter, luminescence;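 active = inhibition above a set limit, derived from the sample mean plus 3 SD, cut at about 45% in these data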
KLF5 inh – suppresses KLF5 promoter-driven expression; AID 1700; 290,000 compounds, 0.23% hits; inhibition, % at 5 µM; DLD-1 KLF5 promoter-luciferase reporter, luminescence;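 active = inhibition above a per-plate limit of that plate's mean compound inhibition plus 3 SD, cut at about 60% in these data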;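 also: 0% = DMSO wells and 100% = LY294002 at 200 µM; higher means less KLF5 promoter-driven luciferase light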
IEC-6 cytotox cf – IEC-6 cytotoxicity, confirmation assay | shares compounds with IEC-6 tox | IEC-6 rat intestinal epithelial viability, luminescence | inhibition, % at 5 µM | 1,900 compounds, 63% hits;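 also: 0% = vehicle and 100% = reference cytotoxic drug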
* = called active by the depositor; / = not tested or not shown; ! = repeats disagree. This is a sample that favours compounds with a hit; in the whole collection about 1.8% have one here. Rule as the data show it, unless noted: active = inhibition above about 22%; inactive = the rest.

SMILES	Ba/F3 V617F tox	IEC-6 tox	BaF3 parental	APP transl inh	KLF5 inh	IEC-6 cytotox cf
CCOC(=O)c1nc(NNC(=O)c2ccc([N+](=O)[O-])cc2)sc1C	/	38*	/	/	53	21
O=C1c2ccccc2C(=O)c2[nH]c(=O)[nH]c21	/	101*	/	/	47	98*
COc1cc2ncnc(NCc3cc(F)ccc3F)c2cc1OC	/	37*	/	/	4	21
CC(C)NC(=O)C1CCN(C(=O)c2cc3sccc3n2Cc2ccc(F)cc2)CC1	-3	-5	0	2	-8	/
CC1(C)N=C(N)N=C(N)N1c1ccccc1	96*	40*	99*	6	8	52*
O=C(CSCc1c(F)cccc1Cl)NNC(=S)NC1CCCCC1	/	3	/	/	-31	/
Nc1ccc(C(=O)N2CCN(S(=O)(=O)c3ccc4c(c3)OCCO4)CC2)cc1[N+](=O)[O-]	/	5	/	/	-18	/
COc1ccc(Nc2c3ccccc3nc3ccccc23)cc1	/	74*	/	/	-5	31*
CC1=CC(C)(C)N(S(=O)(=O)c2ccc(F)cc2)c2ccc(C)cc21	-2	7	0	10	-27	/
CCN(C(=O)COC(=O)c1ccc2[nH]c3c(c2c1)CCCC3)C1CCS(=O)(=O)C1 (stereo unspecified)	0	3	4	-12	-7	/
Clc1ccccc1-c1nnc2sc(-c3ccncc3)nn12	3	6	5	-3	-56	/
Cc1ccc(C(=O)N/N=C\c2ccccc2[N+](=O)[O-])cn1	-3	6	2	-43	-93	/
O=c1c2c(-c3ccccc3)csc2ncn1/N=C/c1cccc([N+](=O)[O-])c1O	2	3	7	13	-9	/
O=C(Cn1cnc2ccccc2c1=O)Nc1nc2ccccc2s1	0	0	6	5	-18	/
O=C(COC(=O)/C=C/c1ccco1)NCCc1ccccc1	-7	-4	-1	12	-14	/
Cc1nn(CC(=O)Nc2cccc(Cl)c2)c(=O)c2cc(-c3ccccc3)nn12	/	-13	/	/	-23	/
COc1cc(OC)cc(C(=O)N/N=C/c2ccc(OC)c(COc3ccc(F)cc3)c2)c1	10	65*	55*	87*	41	40*
COc1ccc(NS(=O)(=O)c2cc(N/C(=N\S(=O)(=O)c3ccccc3)c3ccc(F)cc3)ccc2Cl)cc1	64*	39*	61*	7	12	0
CCCc1cc(CN(C)C(=O)CC2C(=O)NCCN2Cc2ccccc2C)[nH]n1 (stereo unspecified)	/	-8	/	/	-35	/
CCOc1ccc(S(=O)(=O)N2CCN=C2c2ccccc2)cc1	/	26*	/	/	23	23*
CCC(C)NCCOCCOc1ccc(Cl)c2ccccc12 (stereo unspecified)	5	34*	1	-4	-14	15
COC(=O)C(NC(=O)c1ccco1)(Nc1cc(C)ccn1)C(F)(F)F (stereo unspecified)	6	52*	7	-2	-14	8
Cc1ccc(CNS(=O)(=O)c2ccc(-c3cnc(C4CC4)o3)cc2)cc1	/	-5	/	/	-38	/
O=C(N/N=C/c1ccc(Cl)cc1)c1cc(-c2cccnc2)nc2ccccc12	-2	2	8	44	-23	/
O=C(Nc1ccc(S(=O)(=O)N2CCCC2)cc1)c1ccc(CN2CCc3ccccc3C2)cc1	6	1	9	11	-14	/
SMILES	Ba/F3 V617F tox	IEC-6 tox	BaF3 parental	APP transl inh	KLF5 inh	IEC-6 cytotox cf
O=C(NC1CCSC1)c1cccc(Cl)c1 (stereo unspecified)	-2	6	5	/	-12	/
O=C(NCCCCNC(=O)c1ccc(Cl)s1)c1ccc(Cl)s1	-4	-1	0	-1	-28	/
Cc1nn2c(NCc3ccccn3)cc(C(C)C)nc2c1-c1ccccc1	-1	-9	-2	/	7	/
CCc1ccc2oc(C(=O)N3CCN(c4ccccc4OC)CC3)cc(=O)c2c1	/	31*	/	/	8	55*
CCOC(=O)CN1C(=O)/C(=C/c2ccccc2Br)Oc2ccccc21	/	5	/	/	-4	/
COc1ccc(C2CC(=O)N3C(=C2C#N)SCC3(O)c2ccccc2)cc1 (stereo unspecified)	-5	5	-1	-20	1	/
CC(=O)c1ccc(NS(=O)(=O)c2ccc(-c3cnc(C4CC4)o3)cc2)cc1	/	2	/	/	-3	/
COCc1ccc(C(=O)N(C)C2CCCN(Cc3ccccc3F)C2)o1 (stereo unspecified)	/	9	/	/	2	/
COc1cc(OC)cc(C(=O)Oc2c(CN3CCOCC3)cc(Cl)c3cccnc23)c1	-2	80*	-5	/	23	-7
O=C(Nc1ccccc1F)N(CCCN1CCOCC1)Cc1cc2cc3c(cc2[nH]c1=O)OCCO3	2	10	3	0	-10	/
CC(CC(=O)Nc1nnc(CC(C)(C)C)s1)c1ccccc1 (stereo unspecified)	/	-10	/	/	-38	/
NC(=S)N/N=C/c1cccc(O)c1O	1	-5	8	-7	-18	/
C/C(=N\NC(=O)COc1ccccc1-c1ccccc1)c1cccnc1	-1	8	1	16	8	/
COc1ccc(NS(=O)(=O)c2cc(NC(=O)c3ccc(=O)[nH]c3)ccc2N2CCCC2)cc1	/	42*	/	/	21	25*
O=c1c2oc3ccccc3c2ncn1Cc1ccccc1F	-5	34*	-1	-4	-27	12
CCN1CCCC1CNC(=O)C1CCN(Cc2nc(-c3cccc(Br)c3)oc2C)CC1 (stereo unspecified)	12	49*	31*	-5	12	99*
COCC(C)NCc1ccc(OC)c(Br)c1 (stereo unspecified)	3	0	5	-22	-24	/
Cn1c(N2CCOCC2)c(/C=N/OC(=O)c2ccc(F)cc2)c2ccccc21	3	-1	1	40	-32	/
CC1(C)Cc2c(sc3ncnc(NNC(=S)NCc4ccccc4)c23)CO1	73*	76*	80*	56*	61	16
CCNc1oc(/C=C/c2ccc(OCC)cc2)nc1C#N	/	52*	/	/	-17	36*
CC(=O)N1CC2(NC(=O)c3ccccc3N2)c2ccccc21 (stereo unspecified)	-2	-5	-5	-8	-14	/
CC(C)C[C@H](N)c1nnc(S(=O)(=O)Cc2cccc(F)c2)o1	-3	-4	1	-5	-21	/
CCOc1ccccc1CNS(=O)(=O)c1ccc(-c2cnc(C3CC3)o2)cc1	/	75*	/	/	35	55*
O/N=C/Cc1[nH]c2ccccc2c1-c1ccccc1	/	-4	/	/	-15	/
O=C(CN1C(=O)NC2(CCCc3ccccc32)C1=O)NCc1ccc(Cl)cc1Cl (stereo unspecified)	/	6	/	/	5	/
COc1ccc(Cc2nc(-c3ccc(NC(=O)c4cccnc4)cc3)no2)cc1	10	31*	0	58*	-28	90*
Cc1cnc(NC(=O)C2CC(=O)N(c3cccc(Cl)c3)C2)s1 (stereo unspecified)	/	73*	/	/	59	33*
O=C(Nc1ccc(F)c(Cl)c1)N1CCCCCC1	/	3	/	/	-92	/
CCCN(CCC)CCCNC(=O)c1cc2c(=O)n(CC)c3ccccc3c2s1	/	22*	/	/	0	19
